# RT RNaseH block: inhibitors of HIV-1 reverse transcriptase RNase H; AID 565; RT-RNase H RNA/DNA duplex cleavage, fluorescence; inhibition, % at 10 µM; actives 1.9% (n = 65,000); P04585; in the data active = inhibition above about 50%
# RmlC RmlD mix: inhibitors of RmlC and RmlD coupled enzymes | inhibition, % at 5.5 µM | RmlC/RmlD coupled enzyme inhibition, 384-well mixture HTS | AID 1532 | actives 0.39% (n = 110,000); in the data active = inhibition above about 30%, passing the limit was not always enough
# RmlCD fluor art: shows fluorescent artifact in RmlC/RmlD assay, dose-response counter-screen. actives 96% (n = 360). RmlC/RmlD assay fluorescence artifact counter-screen. AID 1696. shares compounds with RmlC RmlD mix. calls only; call rule not given here;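 also: compound alone with no enzyme and no substrates present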
# * marks the source's active call; other numbers are inactive results; i = inactive; . = no result given; + = active, no number. This is one part of a sample in which hits are shown more often than they occur.
SMILES,RT RNaseH block,RmlC RmlD mix,RmlCD fluor art
Nc1ccc(-c2nc3ccc(N)cc3o2)cc1,-12,104*,+
Cc1ccc(NC(=O)c2ccc3c(c2)N(CC(=O)N2CCCCC2)C(=O)C(C)(C)O3)cc1,-11,-14,.
CCCCCc1ccc(CC(=O)O)cc1,-8,.,.
CCNC(=O)NC(=O)COC(=O)c1ccccc1SCC(=O)NC(=O)NCC,4,+,+
N#Cc1c2c(c(-c3ccco3)[nH]c1=O)CCCC2,-7,-5,.
C[C@@H]1NC(=O)[C@H](CCCN=C(N)N)NC(=O)c2cc([N+](=O)[O-])cc(I)c2NCCC[C@@H](C(N)=O)NC1=O,.,4,.
Cn1c(N)c(C#N)c2c(c1=S)CSC(C)(C)C2,19,6,.
CCCCCCN1C=CC(=C/C=C(\C#N)C(=O)OCC)C=C1,.,15,.
O=C(OCC(=O)N1CCN(C(=O)c2ccco2)CC1)c1cc(-c2ccco2)nc2ccccc12,.,30*,+
Cc1c(C(=O)NC2=NCCS2)oc2ccccc12,-17,8,.
O=C(CCCn1c(=O)[nH]c2ccccc2c1=O)N1CCN(c2ccccn2)CC1,-10,.,.
CCOC(=O)c1[nH]c(C)c(C(=O)NCc2ccc(C)cc2)c1C,-7,-10,.
O=C(c1cc2c(ccc3ccccc32)oc1=O)N1CCCC1,.,3,.
CC(C)C(c1nnnn1C1CCCCC1)N1CCc2ccccc21 (stereo not drawn),.,9,.
CCCN(CCC)S(=O)(=O)c1ccc(C(=O)Nc2nnc(CSC)o2)cc1,20,-3,.
CC(C)Nc1nc(NC(C)C)nc(N(C)n2cnnc2)n1,-16,7,.
CCCCNC(=O)CC1Nc2ccccc2NC1=O (stereo not drawn),0,-4,.
Cc1cccc(-n2c(=O)c(C#N)cc3c(=O)n4ccccc4nc32)c1,.,83*,+
CN(C)Cc1c(O)c(Cl)cc2c3c(c(=O)oc12)CCCC3,.,140*,+
CC(=O)Nc1c(OC(C)=O)ccc2c(C)cc(=O)oc12,-16,+,+
COC(=O)c1cc(NC(=O)c2cc(C)oc2C)cc(C(=O)OC)c1,.,-12,.
Cc1onc(-c2ccccc2Cl)c1C(=O)NCc1ccc(S(N)(=O)=O)cc1,-5,-33,.
Cc1cccn2c(=O)c3cc(C(=O)NC4CCCC4)c(=N)n(C4CCCC4)c3nc12,-16,79*,+
CS(=O)(=O)N(CC(=O)O)c1cc(Cl)cc(Cl)c1,-4,-2,.
Cc1oc2c(CN3CCCC3)c(O)ccc2c(=O)c1Oc1ccccc1Br,-3,64*,+
SMILES,RT RNaseH block,RmlC RmlD mix,RmlCD fluor art
CC(C)(C)n1nnnc1C(c1ccncc1)N1CCCCCC1 (stereo not drawn),0,-8,.
O=C(c1ccccc1Oc1ccccc1)N1CCN(c2ccccc2)CC1,22,17,.
Cc1oc(-c2ccc(Cl)cc2)nc1CN1CCCC(C(=O)NCCCN2CCOCC2)C1 (stereo not drawn),11,.,.
O=C(CSc1nnnn1-c1ccccc1)Nc1nsc(-c2ccccc2)n1,-6,11,.
COc1cc(OC)c(C2C(C(=O)O)c3ccccc3C(=O)N2C)cc1OC (stereo not drawn),1,-7,.
Cc1ccc2c(c1)c1ncnc(N3CCOCC3)c1n2C,-21,.,+
CCOC(=O)CSc1nc(C)cc(C)c1C#N,.,-4,.
COc1ccc(CN(CCCN2CCOCC2)C(=O)Nc2ccccc2)cc1OC,0,3,.
CCn1c(=NC(=O)CN2C(=O)CCC2=O)sc2c(OC)ccc(OC)c21,-12,-9,.
CCOC(=O)c1c(C)oc2ccc(NS(=O)(=O)c3ccc4c5c(cccc35)C(=O)N4)cc12,29,-6,.
Cc1ccc(-n2c(=O)c(C#N)cc3c(=O)n4cccc(C)c4nc32)cc1,.,i,.
CN1CCN(CCCNC(=O)c2ccc3c(c2)N(Cc2ccccc2)CCS3)CC1,-4,38*,+
CCN(C(=O)COC(=O)c1cccnc1SC)C1CCS(=O)(=O)C1 (stereo not drawn),4,5,.
CC1CN(C(=O)c2ccc3c(c2)OCO3)CC(C)O1 (stereo not drawn),.,6,.
Cc1cccn2c(=O)c3cc(C(=O)NCc4cccnc4)c(=N)n(C(C)C)c3nc12,-36,33*,+
CSc1ccc(-c2c(C#N)c(N)nc3c2CCCC3)cc1,3,33*,+
c1csc(-c2nc3nc4ccccc4nc3n2Cc2ccc3c(c2)OCO3)c1,-24,-20,.
Cc1ccccc1-c1c(C)oc2cc(O)ccc2c1=O,-6,38*,+
O=C(O)CCSCC(=O)c1ccc2c(c1)OCCO2,7,.,.
Cc1cc(-n2c(=O)c(C#N)cc3c(=O)n4cccc(C)c4nc32)no1,1,47*,+
CCN(CC)C(=O)c1cc2c(=O)oc3ccccc3c2s1,.,10,.
CCn1c2ccccc2c2cc(/C=N/n3cnnc3)ccc21,-52,5,.
O=C(O)CCC(=O)NC1CCCCCCC1,1,0,.
CCOc1cc(NC(=O)c2ccco2)c(OCC)cc1NC(=O)c1cc(OC)c(OC)c(OC)c1,-9,+,+
COCCCn1c(=N)c(C(=O)NC2CCCCC2)cc2c(=O)n3ccccc3nc21,.,49*,+
SMILES,RT RNaseH block,RmlC RmlD mix,RmlCD fluor art
CN(C(=O)C1CCOC1)c1nnc(-c2ccccn2)s1 (stereo not drawn),48,27,.
CCOC(=O)c1sc(NC(=O)CSc2nc3c(cc2C#N)CCC3)c(C#N)c1C,43,.,.
CN(C(=O)c1cccc(C#N)c1)c1nnc(-c2ccccn2)s1,-15,36*,+
Cc1ccc(NC(=O)COc2ccc(/C=C3/SC(=Nc4ccccc4)N(Cc4cccnc4)C3=O)cc2)cc1,.,6,.
CCCOc1ccc(N2C(=O)C3ON(c4ccccc4)C(CCC)C3C2=O)cc1 (stereo not drawn),.,60,.
COc1ccc(C2NC(=O)c3sc4nc(C)c(C(C)=O)c(-c5ccc(Cl)cc5)c4c3N2)cc1 (stereo not drawn),.,52*,+
CCOc1ccc(N2CSC3=C(C#N)C(c4ccco4)CC(=O)N3C2)cc1 (stereo not drawn),.,-10,.
Cc1ccc(-n2nnnc2SC(C)C(=O)Nc2ccc(Cl)cn2)cc1 (stereo not drawn),-38,-9,.
O=C(Nc1cccc(-c2cn3cccnc3n2)c1)c1ccc(Br)o1,-3,55*,+
O=c1c2cnn(-c3ccccc3Cl)c2ncn1Cc1cccnc1,-9,-2,.
COc1ccc2c(c1)-c1ccccc1S(=O)(=O)N2C(C)=O,-18,131*,+
Cc1oncc1C(=O)Nc1ccc(C(F)(F)F)cc1,-16,-10,.
CCOC(=O)c1ccc(N2CSC3=C(C#N)C(c4ccc(OC)cc4OC)CC(=O)N3C2)cc1 (stereo not drawn),16,10,.
O=C(c1cc(-c2cccs2)on1)N1CCN(c2ccc(F)cc2)CC1,-8,11,.
CCOC(=O)c1nn(-c2ccc(F)cc2)c2nc(CC(C)C)c(C#N)c(=O)n12,.,51*,+
Cc1c(Cc2ccccc2)c(=O)oc2cc(OC(=O)c3ccccc3)ccc12,.,-13,.
CCOc1ccc(NC(=O)c2cc3cc4ccc(OC)cc4nc3o2)cc1,.,105*,+
COc1ccc(S(=O)(=O)N2CCN(Cc3ccccc3)CC2)cc1,-4,6,.
FC(F)(F)c1cccnc1N1CCN(c2ncnc3nc[nH]c23)CC1,-10,9,.
CCCCn1c(=O)c(C(=O)Nc2nc3ccccc3[nH]2)c(O)c2ccccc21,22,.,.
Cc1ccc(S(=O)(=O)N2CCCCC2C(=O)N2CCN(Cc3ccccc3)CC2)cc1 (stereo not drawn),-7,6,.
O=C(CSc1ccccn1)Nc1ccc(Br)cn1,-23,-3,.
COc1cc(-c2nn3c(-c4ccccn4)nnc3s2)cc(OC)c1OC,-11,-5,.

# Screening data as filed in PubChem.
